Pf growth 96h: Primary qHTS for delayed death inhibitors of the malarial parasite plastid, 96 hour incubation | P. falciparum luciferase reporter growth, 96 h | Potency, µM (highest dose often 28.7 µM), for the others: at the top dose activity change, negative = inhibition, actives largely listed as inhibitors | 320,000 tested, 6.9% active; note: potency is the fitted concentration of half-maximal effect; % is set by controls: 0 for no effect and ±100 for the full control effect
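Readout is luminescence from an integrated firefly luciferase in P. falciparum. Red cells, 2% hematocrit and 0.05% parasitemia final, were cultured with compound through two parasite generations (96 hours) at 37 C, 5% CO2.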
Shiga inhibitor: A qHTS for Small Molecule Inhibitors of Shiga Toxin. Vero cells, Shiga toxin protein synthesis inhibition reporter. inhibition, % at 38.7 µM. 290,000 tested, 9.2% active; in the data active = inhibition mostly above about 28%, no sharp cut-off; inactive = mostly below about 43%; note: 0% is about no effect
AMA1-RON2 inh: qHTS for Inhibitors of AMA1-RON; Towards Development of Antimalarial Drug Lead: Primary Screen; Potency, µM (titrated, usually from 58.2 µM), for inactives: top-dose activity change, negative = inhibition, actives largely listed as inhibitors; Plasmodium falciparum AMA1 (3D7) - RON2 peptide interaction; AlphaScreen AMA1-biotinylated RON2 peptide binding; 360,000 tested, 0.2% active;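 note: potency is the fitted concentration of half-maximal effect; 0% = vehicle wells and -100% = peptide control; nearly all actives have a fitted effect of over 45% in size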
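AMA1 (3D7) with his tag at 25 nM final met compounds first, then biotinylated RON2 peptide at 25 nM; detection used donor plus acceptor beads, 10 µg/mL apiece, read by AlphaScreen after 30 min at room temperature.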
Pf growth 48h: Primary qHTS for delayed death inhibitors of the malarial parasite plastid, 48 hour incubation; 310,000 tested, 5.9% active; P. falciparum luciferase growth in erythrocytes, 48 h; Potency, µM (series often up to 28.7 µM), inactives show top-dose activity change, negative = inhibition, hits mostly inhibitors; note: potency is the fitted concentration of half-maximal effect; % is set by controls: 0 for no effect and ±100 for the full control effect
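In quantitative HTS format, infected erythrocytes bearing luciferase-reporter parasites were treated for a single generation at 37 C. Luminescence after adding detection reagent served as the growth measure.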
HCV inhibitor: qHTS Assay for Inhibitors of Hepatitis C Virus (HCV); Huh7.5.1 HCVcc-Cre infection, luciferase reporter, 44 h; Potency, µM (highest dose often 41.8 µM), for inactives: top-dose activity change, negative = inhibition, actives largely listed as inhibitors; 340,000 tested, 3.4% active; AID 651820, 2012; note: potency is the fitted concentration of half-maximal effect; % is set by controls: 0 for no effect and ±100 for the full control effect
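Cells seeded at 1,000/well and cultured 4 h, then compounds added followed by HCVcc-Cre virus (~0.5 moi). After 44 h further culture, luciferase substrate was added, plates held 15 min at room temperature, and luminescence read for 15 sec.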
Cycloheximide cs: Cycloheximide Counterscreen for Small Molecule Inhibitors of Shiga Toxin; 300,000 tested, 12% active; max response, %; AID 2314, 2010; cell reporter, cycloheximide protein synthesis inhibition counterscreen; in the data active = max response mostly above about 13%, no sharp cut-off; inactive = mostly below about 14%; note: read at 38.3 µM for the half of the compounds with a filed dose; 0% is about no effect
* hit, by the source's call; ? = inconclusive; nt = no result shown; [ ] = remark or other dose. Most compounds without a hit are left out; they make up all but 21% or so of the library. Unless noted, calls come from the whole dose curve; as a rule, active = well fitted curve in the direction sought with a large enough effect; inconclusive = small, poorly fitted or top-dose-only effect, or another doubt; inactive = no such curve, though single readings can be large; an effect the other way counts as inactive or inconclusive.

SMILES | Pf growth 96h | Shiga inhibitor | AMA1-RON2 inh | Pf growth 48h | HCV inhibitor | Cycloheximide cs
COc1cc(-n2c(C)nc3ncn(-c4ccccc4)c3c2=O)cc(OC)c1OC | nt | nt | 10.0% | nt | nt | nt
Cc1cccc(NC(=S)N/N=C/C(C)c2ccccc2)c1C (stereo unspecified) | ? | -4.9 | 50.4% | ? | 7.1% | 11.2
O=C(Nc1ccccc1C(=O)NCCc1ccccc1)c1ccco1 | nt | 43.9 | 1.0% | 47.9% | -18.3% | 36.6*
Cc1ccccc1S(=O)(=O)NC(=O)C1(C)CCN1C(=O)C1(c2ccccc2)CC1 (stereo unspecified) | nt | nt | -6.6% | nt | nt | nt
CC(C)=N/N=C(/c1ccc([N+](=O)[O-])cc1)C12CN3CN(CN(C3)C1)C2 | 13.1µM* | -3.6 | 7.8% | 0.0% | 4.9% | -8.7
COc1cccc(CN(C)C(=O)c2cccc(S(=O)(=O)N3CCN(Cc4ccccc4)CC3)c2)c1OC | ? | nt | 16.6% | ? | 7.94µM* | nt
Nc1c(-c2ccc(Cl)cc2)cnn1-c1cccc(C(F)(F)F)c1 | 135.9% | 41.2 | 2.0% | 94.4% | -17.5% | 19.4
CN1/C(=C\C=Nc2ccccc2)C(C)(C)c2ccccc21 | ? | -15.5 | -1.5% | ? | -27.7% | -2.3
Nc1ccc2ccccc2c1 | nt | nt | ? | nt | -10.7% | nt
Cc1ccn2cc(-c3cccc([N+](=O)[O-])c3)nc2c1 | 175.5% | 25.5 | -18.0% | 60.6% | 3.0% | 30.3*
O=C(CCCc1ccccc1)Nc1ccc2c(c1)OCCO2 | 1.6% | 66.4* | -5.5% | 126.1% | -13.9% | 35.6*
Cn1nnnc1SCCNCc1ccccc1OCc1ccc(Cl)cc1Cl | nt | 5.6 | nt | nt | nt | -2.9
CC/C(C)=N/N1C(=O)c2ccccc2NC1(C)CC (stereo unspecified) | 21.0% | 77.3* | -19.4% | 5.3% | -2.7% | 29.6*
CC1(C)C(=O)NC2=C1C(=O)C(=O)c1ccccc12 | nt | -17.2 | nt | nt | nt | -17.5
Cc1ccccc1OCC(=O)N/N=C/C=C/c1ccccc1 | ? | 9.6 | 70.9% | -0.3% | 16.3% | -3.2
COc1ccc(-c2ccc(SCC(=O)Nc3cccc(C(C)=O)c3)nn2)cc1OC | ? | 96.5* | 6.3% | ? | 8.91µM* | 40.3*
COc1ccc([N+](=O)[O-])cc1NCc1ccccc1 | 3.29µM* | -2.8 | 12.0% | 17.6% | 6.31µM* | 20.2
CC(=O)Nc1cccc(-c2cn3ccc(C)cc3n2)c1 | -17.6% | 88.5* | -8.8% | 130.7% | -5.4% | 44.2*
Cc1nc2c(C)cccn2c(=O)c1NC(=O)c1ccc2c(c1)OCO2 | 3.8% | nt | -6.5% | 5.2% | -8.4% | nt
O=C1C=C2C=CC3C[C@@]2(O1)C1CCCCN31 (stereo partly specified) | 2.69µM* | nt | nt | 12µM* | nt | nt
CCOc1ccccc1CNC(=O)c1ccc(NC(=O)C2=C(C)OCCS2)cc1 | 6.57µM* | -7.1 | -15.6% | ? | ? | -7.1
CCOCCCNC(=S)N(CCO)Cc1cc2cc3c(cc2[nH]c1=O)OCCO3 | ? | nt | -3.1% | 1.1% | 11.7% | 5.5
COC(=O)c1ccc(NC(=O)Nc2ccc(OC)c(OC)c2)cc1 | -47.7%[5.75 µM] | 11.9 | 1.6% | -9.0% | 13.9% | -2.1
Cc1ccc(/C=C/C(O)=C2/C(=O)N(C)C3(C)CC2c2ccccc2O3)cc1 (stereo unspecified) | 11.8% | -10.9 | 14.3% | 11.7µM* | ? | 2.4
CC(C)(C)S(=O)(=O)c1nc2ccccc2s1 | 53.0% | -5.6 | ? | 4.7% | 19.8% | 3.4
SMILES | Pf growth 96h | Shiga inhibitor | AMA1-RON2 inh | Pf growth 48h | HCV inhibitor | Cycloheximide cs
O=C(CCC1CCCCC1)NCCS(=O)(=O)N1CCN(c2ccc(F)cc2)CC1 | ? | nt | -7.4% | ? | -23.9% | nt
NS(=O)(=O)c1ccc(-c2cccc(/C=C3\SC(=O)NC3=O)c2)cc1 | ? | -2.9 | -9.5% | ? | 7.0% | -1.7
COc1ccc(/C=C/C(=O)Oc2cccc(/C=N/NC(=O)COc3c(C)cccc3C)c2)cc1 | -2.1% | 104.6* | -7.2% | 23.0% | 0.2% | 53.4*
CC1=C(C(=O)OCc2ccccc2)C(c2ccccc2-c2ccccc2)NC(=O)N1CCCCCC(=O)O (stereo unspecified) | 11.7µM* | -21.5 | -4.3% | ? | 5.7%[8.37 µM] | -4.0
CC1CCC(=C(C#N)c2nc(-c3cc4ccccc4oc3=O)cs2)CC1 (stereo unspecified) | 0.1% | 30.2* | -6.9% | ? | ? | 22.6*
CN(C)N1C(N)=C(C#N)C(c2ccsc2)C2=C1CCCC2=O (stereo unspecified) | 9.28µM* | -3.5 | 9.5% | ? | 30.0% | -5.1
CCCC(=O)c1cc2ccccc2oc1=O | 0.0% | 9.0 | 7.0% | 23.7% | 2.9% | 11.9
COc1ccc(C(=O)Nc2ccc3c(c2)OCCO3)cc1S(=O)(=O)N1CCOCC1 | 10.4µM* | nt | -17.4% | ? | ? | nt
CCCN1CCN(C(=O)C(C)n2nc(C)c3sc4ccccc4c3c2=O)CC1 (stereo unspecified) | 1.3% | -7.1 | -6.6% | -14.2% | -1.1% | -3.4
C=C[C@]1(C)C[C@@H](OC(=O)CSCCN(CC)CC)[C@]2(C)C(C)CC[C@]3(CCC(=O)[C@H]32)[C@@H](C)[C@@H]1O (stereo partly specified) | 2.08µM* | nt | -5.1% | 13.1µM* | ? | nt
COc1ccccc1NC(=O)Nc1ccnn1C1CCN(C(=O)C2CCOC2)CC1 (stereo unspecified) | nt | nt | -2.5% | nt | nt | nt
COCCCNC(=O)/C=C/c1ccc(Cl)cc1 | 90.5% | 50.1* | -1.9% | 31.2% | -0.3% | 21.2*
O=C(COC(=O)Cn1[nH]c(=O)c2ccccc2c1=O)NNC(=O)c1ccccc1 | -6.9% | nt | 29.5% | -16.5% | 6.6% | nt
OCCCNc1c2ccccc2nc2ccccc12 | 28.0% | -5.2 | -0.4% | 5.22µM* | 11.2µM* | -5.8
Cc1cc(CN(C)C(=O)c2cc(COc3ccc4ncccc4c3)on2)on1 | 5.3% | 3.0 | -10.8% | -7.7% | 2.82µM* | 6.4
CC(C)C1C(C#N)=C(N)Oc2n[nH]c(-c3ccccc3)c21 (stereo unspecified) | -14.7% | 44.8 | -4.3% | -21.0% | -2.5% | -3.0
CCOC(=O)c1c(NC(=O)Cn2nnc3ccccc32)sc2c1CCC(C)C2 (stereo unspecified) | nt | -11.2 | -6.0% | ? | 1.58µM* | -0.8
CSCc1cc(N2CCCC2)nc(-c2ccccc2)n1 | -9.8% | -11.2 | -14.3% | 87.4% | ? | 3.4
COc1cccc(NC(=O)CN(C)C(=O)CSc2nc(C)cc(C)n2)c1 | ? | nt | 17.3% | -28.0% | 6.4% | nt

Screens: PubChem, National Center for Advancing Translational Sciences (NCATS)
